What follows are sequences tested against CAMK2N1 (assay: pooled miR-30 sensor sort-seq; sequence = guide strand). Conditions: shRNA.

Row | Sequence | sensor-assay potency score (higher = more potent)
1 | TCTTCAATAACAACCCGCTTGC | -0.41
2 | TATCATCTTCAATAACAACCCG | -0.355
3 | TTTCAGCACGTCATCAATCCTA | -0.00921
4 | ATCATCTTCAATAACAACCCGC | -0.379
5 | TTCAGCACGTCATCAATCCTAT | -0.353
6 | TTCAATAACAACCCGCTTGCTC | 0.0759

The sequences below were run against CAMKV in the same assay as above. Conditions: shRNA.

Row | Sequence | sensor-assay potency score (higher = more potent)
7 | TATCTGTCAGTCACCTCCGATG | -0.879
8 | TAACACAAATAACAGGGTCTTA | -0.811
9 | TTGAACTGAGCAGAAAATCTGC | 0.22
10 | TTGCTTGTGTCTCGCTCCGAGT | -1.54
11 | TTAAACATACTGCCCTACCTTT | -0.684
12 | TCACTGATGACAATCTTCGAGT | -1.01
13 | TTTCATTGTTGAACTGAGCAGA | 0.188
14 | TTGCCTGTCGTCTTGTCCTTGG | -0.405
15 | TTCTGGAACTTCTTGCAGGTGT | -0.129
16 | TATAGTTCTTCTTGTCGCCCAG | -0.36
17 | ATATCTGTCAGTCACCTCCGAT | -0.99
18 | TTATAGTTCTTCTTGTCGCCCA | 0.464

The sequences below were run against CAMSAP1L1 in the same assay as above. Conditions: shRNA.

Row | Sequence | sensor-assay potency score (higher = more potent)
19 | TACTTTTTCTATACTGACCATT | -0.4
20 | TTCACCACTTCAAACCACCAGA | -0.595
21 | TACTGTATCCATATCTTCCATT | -0.745
22 | TACACTCTCGTTATCACCCGTG | 0.34
23 | TTGTATTATGTGCTTATTGGAT | -0.942
24 | TTATCCAGTACATGACAGCGTC | -0.641
25 | TTTTGCAGCATCACTCTTGAGA | -0.108
26 | TTCTGCTTTTTGATCATCCTTA | -0.157
27 | TTCAACAGGTACATCAGCCTTT | 0.426
28 | TTGTTCATGACAACAGAGCTTA | 0.195
29 | TTGATTTCTTCAGTTTCTGGGC | -0.439

Each sequence was assayed against CAPNS2 in the same assay as above. Conditions: shRNA.

Row | Sequence | sensor-assay potency score (higher = more potent)
30 | TATCTCCATCTTCATTAGCATA | -1.87
31 | TTGATAGACACTTGAATCAGGC | -0.108
32 | TAAAATCCATATCTCCATCTTC | -0.0154
33 | ATGACAGACACAATGCTCCGGC | -0.17
34 | TTTGTGCTTAGAAAGGACTTTG | -0.468
35 | TTTGTTGAGAATATTCATCAGA | -0.0355
36 | ATACTGCTTATAAACACACTGC | -0.451
37 | TAAAATTCACAATTCCTCCAAC | -0.361
38 | TAATTCAGCAGTAAAAGGCAGC | -0.377
39 | TCTATCTCTATCCAGAGACTTG | -1.33
40 | TAGACACTTGAATCAGGCCATC | -1.43

Reference: the OligoGym collection
